Bioassay records as filed in PubChem.
The full list was thinned out, with hits kept by preference.
Pf Dd2 inh – blocks in vitro growth of P. falciparum Dd2. P. falciparum Dd2 growth, SYBR Green, 72 h. Potency, µM (top dose mostly 28.9 µM), actives largely listed as inhibitors. hit rate 4.3% among 120,000; active = well fitted inhibition curve with a large enough effect; also: nearly all actives have a fitted effect of over 65% in size
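Infected erythrocytes (Dd2, 0.3% parasitemia, 2.5% hematocrit final) are added to compound in RPMI-1640/Albumax II medium, grown 72 h at 37C in low oxygen, then lysed with saponin/Triton-X containing SYBR Green and read by fluorescence.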
Each line names hits and unclear results; the compound was inactive in the other large screens.

COc1ccc(Cl)cc1-c1ccc2c(c1)C(=O)N1C[C@@H](NS(=O)(=O)c3ccc(F)cc3)C[C@H]1C(=O)N2	Pf Dd2 inh 7.1µM
O=C(CN1CCCCCC1)N1CCC2(CC1)CN(Cc1ccccc1)CC2CO (stereo not given)	none
CN(C)CCNC(=O)c1n[nH]c2c1CN(C(=O)c1cc(F)ccc1Cl)CC2	none
O=C1[C@@H]2C[C@@H](CN2Cc2ccc(Cl)cc2)Oc2ccccc2N1CC1CC1	Pf Dd2 inh 13µM
CN(Cc1csc(-c2ccccc2)n1)C(=O)c1ccc(-n2cnnn2)cc1	none
COc1ccccc1N1CCN(C2CCCN(C3CCN(Cc4ccccc4)CC3)C2)CC1 (stereo not given)	Pf Dd2 inh 12.6µM
CCn1nccc1C(=O)N1CCCC(c2noc(COc3ccccc3F)n2)C1 (stereo not given)	none
COc1cc(OC)cc(C(=O)NCC2CCCN(C(=O)C3=C(C)OCCO3)C2)c1 (stereo not given)	none
COc1ccccc1-c1ccc2ncc(Nc3cccc(N[S+](C)(=O)[O-])c3)n2n1	none
Cc1c(Cl)cccc1NC(=O)CN1C(=O)NC(c2ccc(Cl)cc2)C2=C1COC2=O (stereo not given)	none
O=C(CSC1=Nc2ccccc2C2=NC(CC(=O)NC3CCCCC3)C(=O)N12)Nc1ccc(F)cc1 (stereo not given)	none
CC(CCc1ccccc1)NC(=O)Cn1cccc1-c1nc(-c2ccc3c(c2)OCO3)no1 (stereo not given)	none
O=C1CCC2(CCCO2)CCN1Cc1ccc(F)c(F)c1 (stereo not given)	none
CCOc1ccccc1NC(=O)N1CCC(N2C(=O)C3(CCCC3)C2c2ccccc2)CC1 (stereo not given)	Pf Dd2 inh 8.9µM
CC(C)N1CCN(C(=O)CCC[C@@H]2[C@H]3CCCN4CCC[C@@H](CN2Cc2ccccc2)[C@@H]34)CC1	Pf Dd2 inh 3.98µM
O=C(NCCOc1ccccc1)c1ccc2c(c1)OCCN(c1ccccc1)C2	none
COc1ccc(OCC(=O)N2CCC(Cc3nc(-c4ccc(OC)cc4)no3)CC2)cc1	Pf Dd2 inh 11µM
Cc1noc(-c2ccc3c(c2)OCO3)c1C(=O)N1CCC(Cc2ccccc2)CC1	none
COc1ccc(-c2ccc3ncc(Nc4cccc(F)c4)n3n2)cn1	none
CC1CCC2(CC1)NC(=O)N(CC(=O)Nc1ccc3c(c1)OCO3)C2=O (stereo not given)	none
COc1ccc([C@@H](NC(=O)c2scc3c2CCCC3)C2CC(O)C2)cn1 (stereo not given in full)	none
CC(C)CNC(=O)N1CC(Oc2ccccc2-c2nc(-c3ccccc3)no2)C1	none
Cc1nc2cc(-c3nc(CC4CCN(C)CC4)nn3CCO)ccc2s1	none
COCCOC1CCN(C(=O)c2sc(C)nc2C)CC1	none
Cc1cc(C)c(CNC(=O)c2cc(-c3cccnc3)cc3c2OCCN3C)c(=O)[nH]1	none
COc1ccc(CCNC(=O)c2noc(-c3ccc[nH]c3=O)n2)cc1OC	none
COc1cc(NC(=O)c2c(OC)cc(=O)n3c2CCCC3)cc(OC)c1	none
NC(=O)C1(C(=O)N2CCc3ncnc(N4CC=CC4)c3CC2)CC1	none
O=C(NCCCN1CCCC1=O)c1ccccc1C1CCNC1 (stereo not given)	none
Cc1cc(Br)ccc1NC(=O)Cn1cc(S(=O)(=O)N2CCN(c3ccccc3F)CC2)c2ccccc2c1=O	none
COc1cccc(-n2c(=O)c3c4c(sc3n(Cc3ccc(F)cc3Cl)c2=O)CCCC4)c1	none
CC(CCc1ccccc1)NC(=O)Cn1ccn2nc3c(c2c1=O)CCCC3 (stereo not given)	none
Cc1ccc(Cl)cc1N1CCN(S(=O)(=O)c2cc(Br)cc3c2N(C(=O)C2CC2)CC3)CC1	none
O=c1cc(-c2cccnc2)oc2c(NCc3ccc(F)cc3)nccc12	Pf Dd2 inh 11µM
CCn1cc(C(=O)NCc2ccccc2Cl)c(=O)c2cc(S(=O)(=O)N3CCCCCC3)ccc21	none
CCc1ccc(N(CC)C(=O)c2sc3nc4n(c(=O)c3c2C)CCCC4)cc1	Pf Dd2 inh 11µM
COc1ccccc1OCc1nc2c(n1Cc1ccccc1)C(=O)N(CC1CC1)CCN2	none
Cc1cccc(NC(=O)Cn2c(N3CCCCC3)nc(C)c(C)c2=O)c1	none
COc1ccc(NC(=O)CSc2nc3c([nH]c4ccccc43)c(=O)n2C)cc1	none
COC(=O)C1=C(C)N=C2SC=C(CC(=O)NC3CC3)N2C1c1ccc(C)cc1C (stereo not given)	none
Cc1ccc(C)c(S(=O)(=O)NCCn2c(C)cnc2C2CCC2)c1	none
Cn1c(C(=O)NC2CCN(Cc3ccccc3)CC2)cc2c1CCN(Cc1ccccc1)C2	none
O[C@]12CCNC[C@H]1CN(Cc1cccc(N3CCOCC3)c1)CC2	none
Cc1cccc(N2CCN(C(=O)c3cnn(-c4cccc(Cl)c4C)c3C3CCNCC3)CC2)c1C	Pf Dd2 inh 11.2µM
Cc1cccc(NC(=O)c2c(NC(=O)c3ccco3)sc3c2CCC(C(C)(C)C)C3)c1 (stereo not given)	Pf Dd2 inh 7.1µM
O=C(Nc1cccc(Cl)c1)C1CCc2sc(C(=O)N3CCCC3)cc2C1 (stereo not given)	none
C[C@@H](NC(=O)c1cccnc1)c1onc(-c2ccc(F)cc2)c1C(=O)O	none
Cc1cccc(NC(=O)N2CCC(CC(=O)NC3CC3)C2)c1 (stereo not given)	none
